Consider one compound from PubChem BioAssay AID504656 (National Center for Advancing Translational Sciences (NCATS), 2011).

The structures appear in SMILES notation. Calls of active or inactive are those of the source.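 The calls were made as follows: active = any inhibition of parasite growth seen in the dose series, which yields a fitted potency; inactive = compounds showing no inhibition.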

The experiment in a line: Inhibitors of Cruzain: Trypanosoma Cruzi Growth Inhibition Assay. The settings on record: T. cruzi in NIH/3T3, beta-gal CPRG absorbance, 4 d. The source says: Cruzain is a cysteine protease from the tropical parasite Trypanosoma cruzi. This assay protocol is for testing followup compounds for T. Cruzi growth inhibition. See following references for additional details: Jadhav A, et al. J Med Chem. 2010 Jan 14;53(1):37-51. Mott BT, et al. J Med Chem. 2010 Jan 14;53(1):52-60. Ferreira, et al. J Med Chem. 2010 Jul 8;53(13):4891-905. Bettiol E, et al. PLoS Negl Trop Dis. 2009;3(2):e384. Assay Provider: Shoichet, Brian; University of California, San Francisco and Ana Rodriguez, New York University School of Medicine. Screening Center PI: Austin, C.P. Screening Center: NIH Chemical Genomics Center [NCGC]
NIH/3T3 cells and parasites were harvested, washed once and resuspended in DMEM supplemented with 2% FBS and Pen-Strep-Glut. […] Different numbers of NIH/3T3 cells were seeded in 96-well plates. After 3 h, compounds were added at the indicated concentrations and mixed by pipetting. BZN tablets (Rochagan, Roche) dissolved in DMSO and 4uM Amphotericin B solution (Sigma-Aldrich) were used as positive controls. Different numbers of T. cruzi parasites were added in a final volume of 200 ul/well. […] Plates were incubated at 37 degrees C for 4 h and absorbance was read at 590 nm using a Tecan Spectra Mini plate reader. […] The IC50 was determined as the concentration at which the activity (absorbance) was half that in the absence of compound. […]
On to `Cc1ccc(OCCn2c(CCNC(=O)C3CCCCC3)nc3ccccc32)cc1`, for which the Potency is 64 µM (active).
